Among the data in PubChem BioAssay (EPA / NIEHS) are AC50 and outcome values, retold here.

Each structure is given as a SMILES string. The source made the active and inactive calls. The calls were made as follows: active = hit-call score of the fitted dose curve at least 0.9, where 1 is the maximum; inactive = score below 0.9.

By AC50 is commonly meant the concentration at which the activity in the assay is half-maximal.

This assay is described as follows: ATG_NRF2_ARE_CIS: Attagene CIS-FACTORIAL HepG2 Assay for human Nuclear Factor Erythroid 2 Related Factor 2 (NFR2) response to Antioxidant Response Elements (ARE) (AID 2282992). Particulars: HepG2 Attagene ARE/NRF2 reporter, transcription factor activity; actives raise or lower the signal. As to the method:
ATG_CIS is a cell-based, multiplexed-readout assay that uses HepG2, a human liver cell line, with measurements taken at 24 hours after chemical dosing in a 24-well plate.ATG_NRF2_ARE_CIS is one of 52 assay component(s) measured or calculated from the ATG_CIS assay. It is designed to make measurements of mRNA induction, a form of inducible reporter, as detected with fluorescence intensity signals by Reverse transcription polymerase chain reaction (RT-PCR) and Capillary electrophoresis technology.Data from the assay component ATG_NRF2_ARE_CIS was analyzed into 1 assay endpoint. This assay endpoint, ATG_NRF2_ARE_CIS, was analyzed with bidirectional fitting relative to DMSO as the negative control and baseline of activity. Using a type of inducible reporter, measures of mRNA for gain or loss-of-signal activity can be used to understand the reporter gene at the transcription factor-level as they relate to the gene NFE2L2. Furthermore, this assay endpoint can be referred to as a primary readout, because this assay has produced multiple assay endpoints where this one serves a reporter gene function. To generalize the intended target to other relatable targets, this assay endpoint is annotated to the dna binding intended target family, where the subfamily is basic leucine zipper.
Human liver HepG2 cells are transiently transfected with multiple reporter transcription units (MRTUs) in 6-well plates using FuGene 6 reagent (Roche; 3 ml FuGene/1 mg DNA). The MRTU constructs are regulated by a cis-regulating element (promoter). […] A major difference between the CIS and TRANS system is that in CIS activities of endogenous TFs are measured, whereas the TRANS assay evaluates changes in activities of exogenous, chimeric NR-Gal4 proteins. […] At the end of 24 hour incubation, total RNA was isolated using TriZol reagent (Invitrogen). The isolated RNA is then reverse-transcribed using oligo(dT) primer and Mo-MLV reverse transcriptase (Invitrogen) with DNAse I (Ambion) treatment for 30 min. The one-tenth of the produced cDNA was amplified by PCR using Taq DNA polymerase (Invitrogen) and two reporter sequence-specific primers. The PCR products were fluorescently labeled by primer extension with 6-arboxyfluorescein (6-FAM) 5'-labeled reporter sequence-specific primer (2 min at 95 C, 20 s at 68 C and 10 min at 72 C) and these products were digested with 5U of HpaI (New England Biolabs) for 2h at 37 C. The fragments were purified using Qiaquick PCR columns (Qiagen), analyzed on an ABI 3130xL genetic analyzer (Applied Biosystems) with peak positions identified by using a set of X-rhodamine (ROX)-labeled MapMarker1000 molecular weight standards (BioVentures). The raw capillary electrophoresis data was processed using Attagraph software (Attagene).
Turning to `CCCc1c(OCCCCc2nn[nH]n2)ccc(C(C)=O)c1O`, the AC50 was 100 µM (active).

Regarding `CC(C)CC(=O)CC(C)C`, the molecule was classed as inactive.

For `CCCN[C@H]1CCc2nc(N)sc2C1`, the outcome was inactive.

For the molecule `CN(C)CCCN1c2ccccc2CCc2ccc(Cl)cc21`, the AC50 was 17.7 µM (active).

Turning to `O=C1NC(=O)[C@@H]2CC=CC[C@H]12`, the molecule was called inactive.

For `C=CCOCC(CC)(CO)COCC=C`, the molecule was called inactive.

`CCCCC(CC)COC(=O)CS` (stereo not given): the outcome was inactive.

For the molecule `CCCOCCC`, the molecule was called inactive.

Regarding `CCCCCCOC(=O)CCCCCCCC(=O)OCCCCCC`, the result was inactive.

Consider `O=C(OCc1ccccc1)c1ccccc1`, for which the outcome was inactive.

Turning to `c1ccc(CNc2ncnc3nc[nH]c23)cc1`, the outcome was inactive.

With `CCCCCCCC#N`, the outcome was inactive.

`CC/C=C\CC1=C(C)CCC1=O`: the AC50 is 35.9 µM (active).

For `CC(=O)OC(C)(C)Cc1ccccc1`, the molecule was classed as inactive.

Regarding `NC(=O)c1ccc(N)cc1`, the molecule was called inactive.

`CCOc1ccc2c(c1)C(C)CC(C)(C)N2` (stereo not given): the outcome was inactive.

For the molecule `CCO[Si](CCCN)(OCC)OCC`, the outcome was inactive.

Regarding `COC(OC)C(C)c1ccccc1` (stereo not given), the molecule was called inactive.

For `CCCCCCCCCCCCCCCCCC[N+](C)(C)C`, the AC50 is 4.81 µM (active).

For the molecule `Sc1nc2ccccc2s1`, the AC50 was 100 µM (active).

Turning to `O=C(O)Cc1c[nH]c2ccccc12`, the AC50 is 74.1 µM (active).

Take `c1ccc2c(c1)Oc1ccccc1S2`: the AC50 is 146 µM (active).

For the molecule `CCCC[N+]1(C)CCCC1`, the molecule was called inactive.

Consider `Nc1ccc(S(=O)(=O)Nc2cnc3ccccc3n2)cc1`, for which the molecule was classed as inactive.

For the molecule `OCCc1ccccn1`, the molecule was called inactive.

For the molecule `NC(N)=Nc1nc(CSCCC(N)=NS(N)(=O)=O)cs1`, the molecule was classed as inactive.

In the case of `CCCCCCC1CCC(=O)O1` (stereo not given), the call was inactive.

As for `Cc1cc(-n2nc3ccc(Cl)cc3n2)c(O)c(C(C)(C)C)c1`, the call was inactive.

As for `CCCCCCCCCCCCCC`, the outcome was inactive.

For `C/C=C(\C)C(=O)OCC/C=C\CC`, the result was inactive.

With `C[C@H]1C[C@H]2[C@@H]3CCC4=CC(=O)C=C[C@]4(C)[C@@]3(F)[C@@H](O)C[C@]2(C)[C@@]1(O)C(=O)CO`, the AC50 was 100 µM (active).

In the case of `O=C(O)c1cc(Cl)cc(Cl)c1O`, the molecule was classed as inactive.

For `C=C1CC[C@H]2C[C@@H]1C2(C)C`, the AC50 is 21.9 µM (active).

As for `CC1=C(CC(=O)O)c2cc(F)ccc2/C1=C\c1ccc(S(C)=O)cc1` (stereo not given), the AC50 is 23 µM (active).

Take `Cc1cc(O)cc(C)c1Cl`: the AC50 is 22.5 µM (active).

Turning to `O=C(Oc1ccccc1)c1ccccc1`, the outcome was inactive.

With `N#CCN(CC#N)CCN(CC#N)CC#N`, the result was inactive.

Take `O=C(O)c1ccccc1C(=O)O`: the result was inactive.

With `Clc1ccc(Sc2cc(Cl)c(Cl)cc2Cl)cc1`, the molecule was called inactive.

For the molecule `CNC[C@H](O)[C@@H](O)[C@H](O)[C@H](O)CO`, the call was inactive.
